Potency and activity change, negative = inhibition data for 40 molecules are collected here from PubChem BioAssay (Tox21).

Values joined by “and” are separate entries in the source; they are usually repeats but may differ in a detail not shown here. Equal entries are not always repeated. Inconclusive results are not listed. A call without a number means that no potency is given here. Active and inactive are the calls of the source. Calls follow the shape of the dose curve; as a rule, active = well fitted inhibition curve with a large enough effect in the repeat runs; inconclusive = weak or mixed curves; inactive = flat fitted curve, though single readings scatter.
Potency is read from the fitted curve at half-maximal effect.

Sequence of Luciferin 4-monooxygenase (Photinus pyralis) (P08659 whole entry, looked up): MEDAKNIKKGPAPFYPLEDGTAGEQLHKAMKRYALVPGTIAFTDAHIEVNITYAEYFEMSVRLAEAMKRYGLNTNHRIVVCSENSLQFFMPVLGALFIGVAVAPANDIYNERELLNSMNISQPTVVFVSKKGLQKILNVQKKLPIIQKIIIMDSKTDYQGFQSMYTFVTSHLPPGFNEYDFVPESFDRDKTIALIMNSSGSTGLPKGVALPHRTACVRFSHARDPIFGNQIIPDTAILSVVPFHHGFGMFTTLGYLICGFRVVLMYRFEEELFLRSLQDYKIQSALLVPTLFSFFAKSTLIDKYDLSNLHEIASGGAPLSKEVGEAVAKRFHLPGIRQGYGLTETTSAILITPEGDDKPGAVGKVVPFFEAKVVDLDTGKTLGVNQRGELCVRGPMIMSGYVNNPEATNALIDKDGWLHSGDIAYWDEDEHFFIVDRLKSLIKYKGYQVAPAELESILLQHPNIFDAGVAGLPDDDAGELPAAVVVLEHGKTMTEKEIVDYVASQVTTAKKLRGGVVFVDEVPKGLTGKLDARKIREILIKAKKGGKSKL

The target in this experiment is Luciferin 4-monooxygenase (Photinus pyralis) (UniProt P08659). The experiment is described as follows: qHTS assay to identify small molecule inhibitors of firefly luciferase (AID 1224835). Also: nearly all actives have a fitted effect of over 25% in size. As to conditions: purified P. pyralis luciferase, luminescence inhibition; series mostly up to 115 µM. An excerpt:
U.S. Tox21 Program National Center for Advancing Translational Sciences [NCATS] NIH Chemical Genomics Center [NCGC] U.S. Environmental Protection Agency [EPA] National Institutes of Environmental Health Sciences [NIEHS] National Toxicology Program [NTP] U.S. Food and Drug Administration [FDA] Tox21 Assay Overview: Firefly (Photinus pyralis) luciferase is one of the most commonly used transcriptional reporters. Firefly luciferase reporter-gene assays are generally considered one of the most sensitive assay types (Wood, 1995; Wood, 1998). However, it was initially observed, in 1991, by Thompson et al., that compounds that resemble the substrates of firefly luciferase (FLuc) can act as competitive inhibitors of the enzyme, and that these compounds, upon interaction with luciferase in the cell, can actually stabilize the protein and increase its half-life. Previous profiling work by other groups to determine the prevalence of compounds that affect FLuc enzymatic activity (PubChem AID 411) identified that ~3% of the MLSMR library (then at ~72K) inhibited FLuc. […] Thus the Tox21 10K library is profiled for activity against FLuc using a biochemical assay of purified FLuc and KM concentrations of FLuc substrates (D-luciferin and ATP).
These assay plates were then treated with 23nL of compound or DMSO using a Kalypsys pin tool, which allows for delivery of a 6-point interplate titration of each compound to the assay plate (quantitative HTS.) 1 uL of firefly luciferase mix (containing 50 mM Tris acetate, pH 7.6, 0.04 uM P. pyralis luciferase, 0.01% Tween, 0.05% BSA and dH2O) was then delivered by FRD to each well. Luciferase activity was then measured using a ViewLux CCD imager.
Consider `Oc1ccc(Cc2ccc(O)cc2)cc1`, for which the Potency was 40.2 µM (active).

In the case of `CCOC(=O)NC(C)(C)Cc1ccc(Cl)cc1`, the Potency entry is “inactive”.

Take `C=C(C)[C@H]1CN[C@H](C(=O)O)[C@H]1CC(=O)O`: the Potency result is “inactive”.

As for `CCCOC(=O)Cc1ccc(OCC(=O)N(CC)CC)c(OC)c1`, the Potency entry is “inactive”.

In the case of `Cc1ccc2c(c1)C1CN(C)CCC1N2` (stereo not given), the activity change, negative = inhibition was -0.519% [at 23.6 µM] (inactive).

Turning to `ClCCN1CCCC1`, the Potency entry was “inactive”.

In the case of `N#CN=C1SCCN1Cc1ccc(Cl)nc1`, the Potency entry is “inactive”.

Regarding `CC(C)(N)Cc1ccccc1Cl`, the Potency entry was “inactive”.

For `ClCCCCCCCl`, the Potency entry is “inactive”.

On to `C=CCc1cc(OC)c2c(c1)OCO2`, for which the Potency entry is “inactive”.

Take `Clc1ccc(C(Cl)(Cl)Cl)cn1`: the Potency entry is “inactive”.

Take `CN(C)C1CCCCC1`: the Potency entry was “inactive”.

As for `CN(C)CCc1c[nH]c2cccc(OP(=O)(O)O)c12`, the Potency result is “inactive”.

As for `Cc1cccc2sc3nncn3c12`, the Potency result was “inactive”.

For the molecule `CN1C(=O)COc2c(C(=O)NC3CN4CCC3CC4)cc(Cl)cc21` (stereo not given), the Potency entry was “inactive”.

Regarding `CC1N=C(N)OC1c1ccccc1` (stereo not given), the Potency result is “inactive”.

For `CCOC(=O)COc1ccc(Cl)cc1Cl`, the Potency is 35.6 µM (active).

With `Nc1c(Cl)c(F)nc(OCC(=O)O)c1Cl`, the Potency entry is “inactive”.

Take `CCOC(=O)Nc1cccc(OC(=O)Nc2ccccc2)c1`: the Potency was 31.7 µM (active).

With `CCC(C)C(C)(COC(N)=O)COC(N)=O` (stereo not given), the Potency entry was “inactive”.

Consider `O=C1CC(=O)NC(=O)N1`, for which the Potency entry was “inactive”.

On to `CCc1ccc(C2CCNCC2)cc1`, for which the Potency result was “inactive”.

With `CCN[C@H](C)Cc1cccc(C(F)(F)F)c1`, the Potency entry is “inactive”.

As to `O=c1[nH]c2ccccc2o1`, the Potency entry was “inactive”.

`C#CCOC(=O)/C=C(C)/C=C/CC(C)CCCC(C)C` (stereo not given): the Potency entry was “inactive”.

Consider `OP(O)c1ccccc1`, for which the Potency entry was “inactive”.

For `COc1ccc(C=O)cc1O`, the Potency result was “inactive”.

For `CCN[C@@H](C)Cc1cccc(C(F)(F)F)c1`, the Potency entry is “inactive”.

For `CCOC(=O)CC(SP(=S)(OC)OC)C(=O)OCC` (stereo not given), the Potency is 35.6 µM (active) and 38.9 µM (active).

Turning to `CC(C)[N+](C)(CCC(C(N)=O)(c1ccccc1)c1ccccc1)C(C)C`, the Potency entry is “inactive”.

As for `CCN1CCCC1CNC(=O)C(O)(c1ccccc1)c1ccccc1` (stereo not given), the Potency result was “inactive”.

As to `CCC1(c2ccccc2)C(=O)N(COC)C(=O)N(COC)C1=O`, the Potency entry is “inactive”.

For `C[C@H]1CCCC(=O)CCC/C=C/c2cc(O)cc(O)c2C(=O)O1`, the Potency entry is “inactive”.

For the molecule `O=C(NC(=O)c1c(F)cccc1F)Nc1cc(Cl)c(F)c(Cl)c1F`, the Potency entry was “inactive”.

On to `CC(C)(O)C(Cl)(Cl)Cl`, for which the Potency entry is “inactive”.

In the case of `CCCCOC(C)=O`, the Potency entry was “inactive”.

Turning to `C=C1CC[C@@]2(O)[C@H]3Cc4ccc(O)c5c4[C@@]2(CCN3CC2CC2)[C@H]1O5`, the Potency entry was “inactive”.

For `OCC(Cl)CCl` (stereo not given), the Potency result is “inactive”.

In the case of `[P]#[In]`, the Potency entry is “inactive”.

Consider `O=C(O)C(Cl)Br` (stereo not given), for which the Potency entry is “inactive”.
